Pf growth 96h – P. falciparum growth inhibition at 96 hour, primary screen for plastid delayed-death inhibitors; AID 504834; Potency, µM (highest dose often 28.7 µM), actives largely listed as inhibitors; hit rate 6.9% among 320,000; P. falciparum luciferase reporter growth, 96 h
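Parasite growth measured via integrated firefly luciferase reporter in P. falciparum. Infected erythrocytes at 2% hematocrit, 0.05% parasitemia final were treated 96 hours at 37 C under 5% CO2, and luminescence was read.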
HCV inh – blocks hepatitis C virus. Huh7.5.1 HCVcc-Cre infection, luciferase reporter, 44 h. Potency, µM (highest dose often 41.8 µM), hits mostly inhibitors. hit rate 3.4% among 340,000. AID 651820
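Cells (1,000/well) were plated 4 h before compound, then infected with HCVcc-Cre virus (~0.5 moi). After 44 h further culture, infection was read as luciferase luminescence following a 15 min substrate incubation at room temperature.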
AMA1 RON2 block – disrupts binding of P. falciparum AMA1 to RON2; AlphaScreen AMA1-biotinylated RON2 peptide binding; Potency, µM (doses to about 58.2 µM), usual class: inhibitors; hit rate 0.2% among 360,000; further: nearly all actives have a fitted effect of over 45% in size
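AMA1 (3D7) with his tag at 25 nM final met compounds first, then biotinylated RON2 peptide at 25 nM; detection used donor plus acceptor beads, 10 µg/mL apiece, read by AlphaScreen after 30 min at room temperature.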
Pf growth 48h – inhibits P. falciparum growth in the first generation, 48 h; hit rate 5.9% among 310,000; P. falciparum luciferase growth in erythrocytes, 48 h; Potency, µM (series often up to 28.7 µM), most hits filed as inhibitors
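Here the parasites carry a stable luciferase gene and grow inside erythrocytes in Albumax-based RPMI medium with compound for one erythrocytic cycle. Activity is scored as loss of luminescent signal.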
Large screens that a line does not name were inactive. Most compounds without a hit are left out; they make up all but 11% or so of the library. The call rests on the fitted dose curve; in most records, active means well fitted curve in the direction sought with a large enough effect; inconclusive means small, poorly fitted or top-dose-only effect, or another doubt; inactive means no such curve, though single readings can be large; an effect the other way counts as inactive or inconclusive.

O=C(CCNS(=O)(=O)c1ccc2[nH]c(=O)oc2c1)NCc1ccccc1	Pf growth 96h 12µM
Cc1cc(/C=N/N2CCN(C)CC2)c(C)n1-c1ccc(Cl)cc1	Pf growth 96h inconclusive, HCV inh inconclusive, Pf growth 48h 11.7µM
O=C(NC1CCS(=O)(=O)C1)N1CCCCC1 (stereo not given)	Pf growth 96h 4.1µM (no result: Pf growth 48h)
CCC1CCCCN1S(=O)(=O)c1ccc2[nH]c(=O)ccc2c1 (stereo not given)	Pf growth 96h 3.3µM
NS(=O)(=O)c1ccc(S(=O)(=O)NCCc2ccccc2)cc1	Pf growth 96h inconclusive
CCOC(=O)C1=C(Cc2ccc(F)cc2)C(=O)c2ccccc2C1=O	Pf growth 96h 8.3µM, HCV inh 7.9µM (no result: Pf growth 48h)
COc1ccccc1C(=O)Nc1ccc(S(=O)(=O)Nc2nccs2)cc1	none
CSc1ccc(C(=O)C2CCCN(Cc3cc4ccccc4[nH]3)C2)cc1 (stereo not given)	HCV inh inconclusive, AMA1 RON2 block 32µM, Pf growth 48h inconclusive
COc1ccc(NC(=O)COC(=O)CCNC(=O)c2ccco2)cc1Cl	none (no result: Pf growth 96h, Pf growth 48h)
c1ccc(-c2nnc3sc(CN4CCc5ccccc54)cn23)cc1	Pf growth 96h inconclusive, HCV inh inconclusive, AMA1 RON2 block inconclusive, Pf growth 48h 10µM
COc1cccc(C(=O)NCCS(=O)(=O)N2CCc3ccccc3C2)c1	none
COc1cccc(NC(=O)CN(C)C(=O)CC2CCCCC2)c1	none
COc1cccc(OC)c1C(=O)Nc1cc2c(cc1N1CCOCC1)n(C)c(=O)n2C	Pf growth 96h inconclusive, Pf growth 48h 8.3µM
N#Cc1ccccc1S(=O)(=O)N1CCN(CC(O)COc2ccccc2F)CC1 (stereo not given)	Pf growth 96h inconclusive
Cn1c(=O)n(CC(=O)Nc2ccc(F)cc2)c2ccccc21	none
Cc1ccc(Cl)cc1N1CCN(C(=O)Cn2ncn3cccc3c2=O)CC1	none
C=CCn1c(=O)c(C(=O)NCc2ccccc2)c(O)c2ccccc21	HCV inh inconclusive
O=C(NCCSc1c[nH]c2ccccc12)c1ccc(Br)o1	Pf growth 96h 2.1µM
CC(C)CC(C(=O)NCc1ccccn1)N1C(=O)c2ccccc2C1=O (stereo not given)	none
CCCC(=O)Nc1ccc2c(c1)C(=O)N(C)C[C@@H](OC)[C@H](C)CN(Cc1ccc(-c3ccccn3)cc1)[C@@H](C)CO2	none (no result: Pf growth 96h, HCV inh, Pf growth 48h)
Cc1nnc(Nc2ccc(O)cc2)[nH]c1=O	HCV inh 14.1µM
O=[N+]([O-])c1ccccc1/C=C/C=N/N1CCCCC1	AMA1 RON2 block 10µM
O=C(CCC(=O)N1CCN(c2cccc(Cl)c2)CC1)N1CCN(c2ccccc2)CC1	Pf growth 96h inconclusive, HCV inh inconclusive, Pf growth 48h inconclusive
CCOC(=O)C1=C(c2ccccc2)NC(SC)=C(C#N)C1c1ccco1 (stereo not given)	HCV inh inconclusive, Pf growth 48h inconclusive
CC(=O)c1c(C)oc2ccc(N(C(C)=O)S(=O)(=O)c3cccc([N+](=O)[O-])c3)cc12	none
Cc1ccc(S(=O)(=O)N2CCC(C(=O)N3CCCC(C(F)(F)F)C3)CC2)cc1C (stereo not given)	Pf growth 96h inconclusive, HCV inh inconclusive, Pf growth 48h inconclusive
O=C1CC(=C2c3ccccc3-c3ccccc32)C(=O)N1CCN1CCN(c2cccc(Cl)c2)CC1	none (no result: Pf growth 96h, Pf growth 48h)
CN1CC=C(/C=C/c2ccc(-c3ccccc3)cc2)CC1	Pf growth 96h 13.1µM, HCV inh inconclusive, Pf growth 48h inconclusive
O=C(NCc1ccccc1Cl)c1ccc2c(c1)OCO2	none
Cc1cc(Nc2ccccc2)nn1C(=O)c1ccccc1	Pf growth 96h 9.28µM, HCV inh inconclusive (no result: Pf growth 48h)
O=[N+]([O-])c1ccc(C(O)CN2CCN(c3ccccc3)CC2)cc1 (stereo not given)	Pf growth 96h inconclusive, Pf growth 48h inconclusive
Cc1c(Cl)cccc1NC(=O)c1ccccc1-c1ccccc1C(=O)O	none
C/C(=N\Nc1nnc(-c2ccccc2)c(-c2ccccc2)n1)c1cccc([N+](=O)[O-])c1	none
CCOC(=O)c1oc2nc(CC(C)C)c3c(c2c1N)CCCC3	Pf growth 96h inconclusive, HCV inh 2.8µM, Pf growth 48h inconclusive
[O-]C(=C(C(=S)Nc1cccc2ccccc12)[n+]1cccc(CO)c1)c1ccc(Cl)s1	HCV inh 7.94µM (no result: Pf growth 96h, Pf growth 48h)
O=C(COc1ccc(Cc2ccccc2)cc1)c1ccc(F)cc1	Pf growth 96h 5.2µM
CCCCSc1nc(NCc2ccco2)c2c3c(sc2n1)COC(C)(C)C3	Pf growth 96h inconclusive, Pf growth 48h 10µM
C/C(=N\NC(=O)C1CC1c1ccccc1)c1cccc([N+](=O)[O-])c1 (stereo not given)	Pf growth 96h 8.28µM
O=S(=O)(c1ccc(F)cc1)N1CCN(c2nc(-c3ccc(F)cc3)cs2)CC1	Pf growth 96h inconclusive, Pf growth 48h inconclusive
COc1cc2nc(CN3CCN(S(=O)(=O)c4ccc(C)c(C)c4)CC3)[nH]c(=O)c2cc1OC	Pf growth 96h inconclusive, Pf growth 48h 9.3µM
CCc1sc(C(=O)Nc2cc(Cl)ccc2N2CCCCC2)cc1C	Pf growth 96h 15µM, HCV inh inconclusive (no result: Pf growth 48h)
CCOc1ccc(S(=O)(=O)N(CC)CC)cc1NC(=O)c1ccc(N2CCCC2=O)cc1	Pf growth 96h inconclusive, HCV inh inconclusive, Pf growth 48h 10µM
CCN(CC)c1ccc(C2Nc3cccc4cccc(c34)N2)c(O)c1	HCV inh 11µM, Pf growth 48h 3.7µM
COc1cccc(-c2nn(C)c3sc(C(=O)N4CCOCC4)cc23)c1	Pf growth 96h 2.3µM (no result: Pf growth 48h)
Cc1ccc(S(=O)(=O)NNC(=O)c2ccncc2)cc1	Pf growth 96h inconclusive
COc1ccc(CCNC(=O)CN(c2ccccc2OC)S(=O)(=O)c2ccc(C)cc2)cc1	HCV inh inconclusive, Pf growth 48h 4.1µM
COc1ccc(-c2nnc3sc(-c4cccs4)nn23)cc1OC	Pf growth 96h 12µM
Cc1c(N=C/C=C2/N(C)c3ccccc3C2(C)C)c(=O)n(-c2ccccc2)n1C	none
CC(=O)Nc1ccccc1-c1nc2ccc(C(=O)N3CCN(c4ccccc4)CC3)cc2[nH]c1=O	Pf growth 96h inconclusive
Cn1c(N)c(C(=O)COC(=O)c2ccccc2C(=O)c2ccc(Cl)c([N+](=O)[O-])c2)c(=O)n(C)c1=O	HCV inh 11µM (no result: Pf growth 96h, Pf growth 48h)
CC1CCCCN1CCNC(=O)c1ccc2c(c1)N(Cc1ccccc1)C(=O)c1ccccc1S2(=O)=O (stereo not given)	Pf growth 96h inconclusive, HCV inh inconclusive, Pf growth 48h 5.22µM
COC(=O)C1NC(=O)N2C(C(=O)OC)C(C)(C)S[C@H]12 (stereo not given in full)	none (no result: Pf growth 96h, Pf growth 48h)
COc1ccc(C)cc1NCc1cc(=O)oc2cc(-c3ccccc3)c(O)cc12	Pf growth 96h 1µM, HCV inh inconclusive, Pf growth 48h 1.5µM
COc1ccc(CNS(=O)(=O)c2ccc3c(c2)CC(C)N3C(=O)C2CC2)cc1 (stereo not given)	Pf growth 96h inconclusive, HCV inh 22.4µM
COC(=O)CN(c1cc(Cl)ccc1OC)S(=O)(=O)c1ccc(C)cc1	HCV inh inconclusive, Pf growth 48h 2.1µM

Bioassay records (PubChem BioAssay)
